# Compounds with a hit are over-represented: about 28% of the library has one in this group of screens.
# CYP2C19 inhib – blocks human cytochrome P450 2C19; P33261; CYP2C19 Supersomes, luciferin-H EGE luminescence, 30 min; inhibition, % at 5 µM; 96,000 tested, 21% active; AID 778;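 active = CYP2C19 inhibition above a set limit at 5 µM in the primary screen, cut at about 50% in these data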
# D1 mod – allosterically modulates the human D1 dopamine receptor | P21728 | 58,000 tested, 5.9% active | HEK293 D1, CRE-luciferase, dopamine EC30 potentiation; actives deviate in either direction | AID 641 | B-score at 10 µM;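 active = luminescence count or its row- and column-corrected plate score outside the 99.7% band of the plate's sample wells, on either side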
# CYP2C9 activ – CYP2C9 (human) activation. P11712. recombinant CYP2C9, luciferin-H conversion, luminescence; stronger effect = higher value; factor 1 = untreated enzyme, 0 = blocked. AID 1024. 96,000 tested, 1.4% active. activation factor at 5 µM;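 active = activation factor of 2 or more for CYP2C9 at a 5 µM dose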
# Target sequence (P11712 whole entry, looked up): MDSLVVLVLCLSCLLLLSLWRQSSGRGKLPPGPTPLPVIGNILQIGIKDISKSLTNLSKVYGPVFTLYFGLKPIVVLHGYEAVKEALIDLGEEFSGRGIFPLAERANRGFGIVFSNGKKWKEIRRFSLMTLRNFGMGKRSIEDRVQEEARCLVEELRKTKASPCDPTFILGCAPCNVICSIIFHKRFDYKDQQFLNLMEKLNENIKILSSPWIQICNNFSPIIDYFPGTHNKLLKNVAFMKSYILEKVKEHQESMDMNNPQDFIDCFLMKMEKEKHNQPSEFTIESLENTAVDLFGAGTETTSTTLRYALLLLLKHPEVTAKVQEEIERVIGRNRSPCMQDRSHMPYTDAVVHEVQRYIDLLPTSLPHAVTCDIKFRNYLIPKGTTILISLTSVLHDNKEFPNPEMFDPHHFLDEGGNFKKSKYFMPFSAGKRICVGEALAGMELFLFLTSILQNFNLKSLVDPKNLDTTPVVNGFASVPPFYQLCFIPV
# DAT uptake mod – human DAT dopamine uptake with cocaine, either direction. LLC-PK1 hDAT cells, [14C]-dopamine uptake with cocaine IC80; actives deviate in either direction. B-score at 10 µM. 110,000 tested, 1.3% active. AID 449768;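 active = Z score or B-score, a plate-position-corrected score, falls beyond the plate's 99.7% confidence bounds, in either direction; inactive = both scores lie inside the 99.7% bounds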
# CYP2C19 activ – increases human CYP2C19 enzyme activity | P33261 | recombinant CYP2C19, luciferin-H EGE luminescence; stronger effect = higher value; 0 = fully inhibited enzyme, 1 = untreated enzyme | activation factor at 5 µM | 96,000 tested, under 10 active;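 active = activation factor of at least 2 at 5 µM in the primary screen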
# CYP2C9 inhib – human CYP2C9 inhibition | P11712 | CYP2C9 Supersomes, luciferin-H conversion, luminescence | inhibition, % at 5 µM | 96,000 tested, 20% active | AID 777;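 active = blocking of liver enzyme CYP2C9 beyond about 50% at 5 µM, limit read from the data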
# A number is an active result; i = inactive; nt = no result shown.
SMILES,CYP2C19 inhib,D1 mod,CYP2C9 activ,DAT uptake mod,CYP2C19 activ,CYP2C9 inhib
CC(C)(C)NC(=O)CN(C(=O)CS(=O)CC(=O)Nc1ccc(F)cc1)c1ccc(F)c(Cl)c1 (stereo unspecified),i,i,i,i,i,89
CC(C)(C)c1ccc(S(=O)(=O)N2CCCC2C(=O)NC2=NCCS2)cc1 (stereo unspecified),i,i,i,i,i,75.6
CN(C1CCS(=O)(=O)C1)S(=O)(=O)c1ccc(C2CCCCC2)cc1 (stereo unspecified),i,i,i,i,i,i
CC(C)CC(=O)NC(=S)Nc1ccccc1C(=O)Nc1ccccc1,i,nt,i,i,i,i
COc1ccc(-c2c(C#N)c(N)nc3c2CCCC3)cc1OC,nt,i,nt,i,nt,nt
Cc1ccc2nc3c(cc2c1)c(NC(=O)c1cccnc1)nn3C,i,-4.4,i,i,i,58
COC(=O)c1sccc1NC(=O)c1ccoc1C,i,i,i,i,i,i
COCC(C)n1c(-c2ccc3c(c2)NC(=O)CO3)csc1=Nc1ccc(OC(F)F)cc1 (stereo unspecified),i,nt,i,i,i,69
O=C(CN1CCCCCC1)Nc1ccccc1F,63,nt,i,i,i,i
CS(=O)(=O)N(CCc1ccccc1)CC(N)=O,i,nt,i,i,i,i
CCCOc1ccc(C(=O)NCCCn2ccnc2)cc1,90,i,i,i,i,i
O=C(NCCSCc1ccccc1)c1cc(S(=O)(=O)N2CCOCC2)ccc1F,51,i,i,nt,i,70
O=S(=O)(NCc1ccccc1)c1ccc(F)cc1Br,nt,nt,nt,i,nt,nt
CC1(C)CNC(=O)c2sc(N3CCCCC3)nc2C1,i,i,i,i,i,i
C=CCNC(NC(=O)c1ccccc1)(C(=O)OCC)C(F)(F)F (stereo unspecified),63.6,i,i,i,i,i
CCOc1ccc(-c2nnc3sc(-c4c(OC)cccc4OC)nn23)cc1,nt,i,nt,nt,nt,nt
O=C(c1cccc(COc2cccc3ccccc23)c1)N1CCCC1,nt,nt,nt,3.68,nt,nt
O=C(Nc1ccc(N2CCN(C(=O)c3ccco3)CC2)c(Cl)c1)c1cccs1,i,i,i,i,i,i
COc1ccc(NC(C)=O)cc1NC(=O)CCn1c(=O)sc2ccccc21,nt,i,nt,i,nt,nt
ONC=Nc1cccc2nonc12,i,i,i,i,i,i
COc1ccc(S(=O)(=O)NC(C)C(=O)Nc2ccccc2C(F)(F)F)cc1 (stereo unspecified),i,nt,i,-1.69,i,i
CCNc1nc(SC)nc(N(C#N)CC(=O)OC)n1,i,nt,i,i,i,i
Cc1cccc(Oc2ncnc3oc(-c4ccccc4)cc23)c1C,i,nt,i,i,i,54
CS(=O)(=O)N(CC(=O)NCc1ccncc1)Cc1ccc(Cl)cc1,99,i,i,i,i,94
O=S(=O)(NCCC1=CCCCC1)c1cccc(S(=O)(=O)N2CCOCC2)c1,76,i,i,i,i,75
SMILES,CYP2C19 inhib,D1 mod,CYP2C9 activ,DAT uptake mod,CYP2C19 activ,CYP2C9 inhib
O=C(CN1CCOCC1)N(c1ccccc1)c1ccc2ccccc2c1,76.5,i,i,i,i,i
COc1ccc(CC(=O)c2c(O)cc(O)cc2O)cc1OC,77,nt,i,i,i,88
Cc1cccc(N(CC(=O)Nc2c(C)n(C)n(-c3ccccc3)c2=O)S(C)(=O)=O)c1,i,i,i,i,i,i
Cc1ccc(Nc2nc(N)nc(CN3CCN(Cc4ccc5c(c4)OCO5)CC3)n2)c(C)c1,52,i,i,i,i,i
COc1cc(CC(=O)OCC(=O)Nc2ccc(S(=O)(=O)N3CCCC3)cc2)cc(OC)c1OC,i,i,i,i,i,60.8
O=C(Cn1nnc(-c2ccccc2F)n1)Nc1cccc2ncccc12,63,nt,i,i,i,i
CCCCNc1nc2ccccc2n1CC(=O)N1CCc2ccccc2C1,58,i,i,i,i,i
COc1cc(NC(=O)c2onc(C)c2Cl)c(OC)cc1Cl,nt,i,nt,i,nt,nt
CCn1c(=O)n(CC(=O)Nc2cc(OC)c(OC)c(OC)c2)c(=O)c2ccccc21,i,nt,i,i,i,i
COc1ccc(C)cc1NC(=O)CN1CCN(S(=O)(=O)c2ccc(Br)cc2)CC1,i,nt,i,i,i,i
O=C(C1CCCN(S(=O)(=O)c2cccc3nsnc23)C1)N1CC=C(c2ccccc2)CC1 (stereo unspecified),64,i,i,i,i,69
OCC[C@H]1C[C@H](O)[C@@H](O)[C@@]2(CCCCO2)O1,nt,nt,nt,i,nt,nt
CCOC(=O)c1sc(NC(=O)CSc2nnnn2-c2ccccc2)nc1C,i,i,i,i,i,i
COc1ccc(OC)c(-c2csc(N(Cc3ccco3)C(=O)c3cccs3)n2)c1,78,i,i,i,i,85
CC(C)C(NC(=O)COc1ccc2ccccc2c1)C(=O)N/N=C/C=C/c1ccccc1 (stereo unspecified),i,nt,i,i,i,i
CCOc1ccccc1N1CC(C(=O)N2CCc3ccccc3C2)CC1=O (stereo unspecified),i,nt,i,i,i,i
CCOc1ccc(NC(=O)CSc2nnc(C)n2CCCOC)cc1,i,i,i,i,i,i
CC(OC(=O)c1cc2sccc2n1C)C(=O)NCc1ccc2c(c1)OCO2 (stereo unspecified),i,i,i,i,i,82
CS(=O)(=O)c1ccc(Sc2nc3ccccc3[nH]2)c([N+](=O)[O-])c1,91.2,nt,i,i,i,78.6
COc1ccccc1NC(=O)CN(Cc1ccco1)C(=O)c1cccs1,i,i,i,i,i,i
CCc1ccc(N2CC(C(=O)Nc3nccs3)CC2=O)cc1 (stereo unspecified),i,i,i,i,i,i
C=CCc1ccccc1OCCCCN1CCCC1,i,-3,i,i,i,i
CCCCS(=O)(=O)NC1=NCN(CCO)CN1,i,i,i,i,i,i
COc1cc2cc(C(c3nnnn3C3CCCCC3)N(C)C3CCCCC3)c(=O)[nH]c2cc1OC (stereo unspecified),62,i,i,i,i,50
CCCCNC(=O)Cc1coc2ccc3ccccc3c12,64,nt,3.1,i,i,i
SMILES,CYP2C19 inhib,D1 mod,CYP2C9 activ,DAT uptake mod,CYP2C19 activ,CYP2C9 inhib
CCOc1ccccc1-c1nc2c(s1)CCc1onc(-c3ccc(OC)cc3)c1-2,nt,nt,nt,i,nt,nt
NCCCC[C@H](N)c1nnc([C@H](CC(=O)O)NC(=O)C2CCNCC2)o1,nt,nt,nt,i,nt,nt
CCN1C2=C(C(=O)CCC2)C(c2ccc(O)cc2)C2=C1CCCC2=O,i,i,i,i,i,i
O=C(NCC1COc2ccccc2O1)c1ccccc1 (stereo unspecified),95,i,i,i,i,i
CSCCC(NS(=O)(=O)c1ccc2c(c1)oc(=O)n2C)C(=O)NC1CCCCC1 (stereo unspecified),72,i,i,i,i,i
COc1ccc(Cc2nc(C(=O)Nc3ccccc3)cs2)cc1,88.5,nt,i,i,i,90.5

# Bioassay records from PubChem BioAssay.
